Results from PubChem BioAssay (NCI).
About 83,000 compounds went through this panel and 20% of them were active in at least one assay; those are over-represented in the sample as a whole.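 Single-dose data. Exposure time 48 hours. Values below 10 considered active.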 The source made the active and inactive calls.

Experiments:
Assay in all cases: NCI-60 one-dose screen, 48 h (100 = growth as untreated, 0 = no growth, -100 = all killed)
Details in all cases: 10 µM unless noted
NCI-H23 lung = tested on: NCI-H23 lung
NCI-H226 lung = tested on: NCI-H226 lung
NCI-H322M lung = tested on: NCI-H322M lung
HOP-62 NSCLC = tested on: HOP-62 NSCLC
NCI-H460 lung = tested on: NCI-H460 lung
HOP-92 NSCLC = tested on: HOP-92 NSCLC
NCI-H522 lung = tested on: NCI-H522 lung
A549/ATCC NSCLC = tested on: A549/ATCC NSCLC
786-0 renal = tested on: 786-0 renal
COLO 205 colon = tested on: COLO 205 colon

Measured: growth

COc1ccc(C(=S)N2CCN(c3cccc(C)c3)CC2)cc1OC
inactive: NCI-H23 lung 65.2% | NCI-H226 lung 98.4% | NCI-H322M lung 99.7% | HOP-62 NSCLC 90.6% | NCI-H460 lung 51.8% | HOP-92 NSCLC 81% | NCI-H522 lung 22.8% | A549/ATCC NSCLC 59.4% | 786-0 renal 80.6% | COLO 205 colon 80.2%

CCCCCCNC(=O)Oc1ccc(/C(=C(\C)c2ccc(Cl)cc2)c2ccc(OCCN3CCCCC3)cc2)cc1
inactive: NCI-H23 lung 48.5% | NCI-H226 lung 91.2% | NCI-H322M lung 84.9% | HOP-62 NSCLC 68.5% | NCI-H460 lung 23.8% | HOP-92 NSCLC 47.6% | NCI-H522 lung 69.1% | A549/ATCC NSCLC 48.9% | 786-0 renal 23.7%
active: COLO 205 colon -35.8%

CCCCCCCCCCCCCCCCCCOc1ccc(CC(=O)OCC[N+]2(C)CCCCC2)cc1
inactive: NCI-H23 lung 86.7% | NCI-H226 lung 101% | NCI-H322M lung 96.4% | HOP-62 NSCLC 101% | NCI-H460 lung 101% | HOP-92 NSCLC 97.8% | NCI-H522 lung 89.2% | A549/ATCC NSCLC 88.9% | 786-0 renal 92.8% | COLO 205 colon 103%

C=C1C(=O)O[C@H]2[C@H]1CC/C(COC(=O)NCCOCCOCC(=O)Nc1ccc(OC)c(C(N)=O)c1O)=C\CC[C@@]1(C)O[C@@H]21
inactive: NCI-H23 lung 78.5% | NCI-H226 lung 89.8% | NCI-H322M lung 96.9% | HOP-62 NSCLC 84% | NCI-H460 lung 95.8% | HOP-92 NSCLC 24.2% | A549/ATCC NSCLC 84.1% | 786-0 renal 62.1%
active: NCI-H522 lung -11% | COLO 205 colon 8%

N#Cc1c(-c2ccccc2)nc(SCC(=O)Nc2nc(-c3ccc(Cl)cc3)cs2)[nH]c1=O
inactive: NCI-H23 lung 84.1% | NCI-H226 lung 95.9% | NCI-H322M lung 97.9% | HOP-62 NSCLC 90.2% | NCI-H460 lung 106% | HOP-92 NSCLC 80.7% | NCI-H522 lung 77.6% | A549/ATCC NSCLC 94.6% | 786-0 renal 96.2% | COLO 205 colon 106%

O=S(=O)(Nc1ccc(-c2nc(-c3cccc(OCCN4CCOCC4)c3)c(-c3ccnc(Br)c3)[nH]2)cc1)c1ccccc1
inactive: NCI-H23 lung 35.5% | NCI-H226 lung 48.1% | NCI-H322M lung 53.5% | HOP-62 NSCLC 40.3% | NCI-H460 lung 28.4% | HOP-92 NSCLC 22% | NCI-H522 lung 32.8% | A549/ATCC NSCLC 30.4% | 786-0 renal 13.2% | COLO 205 colon 39.3%

CCOC(=O)/C(C#N)=C\Nc1ccc2ncnc(Nc3ccc(Cl)cc3Cl)c2c1
inactive: NCI-H23 lung 99.5% | NCI-H226 lung 99.8% | NCI-H322M lung 75.6% | HOP-62 NSCLC 101% | NCI-H460 lung 84.8% | HOP-92 NSCLC 56.5% | NCI-H522 lung 95.8% | A549/ATCC NSCLC 72.1% | 786-0 renal 82.6% | COLO 205 colon 108%

CCCCN(C)N=Nc1ccc(C(N)=O)cc1
inactive: NCI-H23 lung 102% | NCI-H226 lung 124% | NCI-H322M lung 105% | HOP-62 NSCLC 122% | NCI-H460 lung 104% | HOP-92 NSCLC 103% | NCI-H522 lung 109% | A549/ATCC NSCLC 97.3% | 786-0 renal 106% | COLO 205 colon 110%

COc1cc(C(=O)c2cc(C)c3[nH]c4ccc(O)cc4c3c2C)cc(OC)c1OC
inactive: NCI-H23 lung 31.4% | NCI-H226 lung 53% | NCI-H322M lung 33.7% | HOP-62 NSCLC 40.1% | HOP-92 NSCLC 32.2% | NCI-H522 lung 33.7% | A549/ATCC NSCLC 22.7% | 786-0 renal 13.8%
active: NCI-H460 lung 8.93% | COLO 205 colon 7.01%

O=C(CSc1nc2ccccc2[nH]1)Nc1cccc(Cl)c1
inactive: NCI-H23 lung 98.4% | NCI-H226 lung 101% | NCI-H322M lung 96.3% | HOP-62 NSCLC 94.9% | NCI-H460 lung 103% | HOP-92 NSCLC 90.6% | NCI-H522 lung 89% | A549/ATCC NSCLC 111% | 786-0 renal 101% | COLO 205 colon 108%

Cc1ccc(/C=C(\C#N)n2nc3cccc(F)c3n2)cc1
inactive: NCI-H23 lung 83.7% | NCI-H226 lung 92.9% | NCI-H322M lung 88.7% | HOP-62 NSCLC 93.9% | NCI-H460 lung 96.3% | HOP-92 NSCLC 55.7% | NCI-H522 lung 74.9% | A549/ATCC NSCLC 97.7% | 786-0 renal 83.7% | COLO 205 colon 122%

O=C1COCCN1c1ccc(NCc2cn(C(=O)c3ccc(Cl)cc3)c3ccccc23)cc1
inactive: NCI-H23 lung 54.5% | NCI-H322M lung 95.1% | HOP-62 NSCLC 60.2% | NCI-H460 lung 14.9% | HOP-92 NSCLC 58.2% | NCI-H522 lung 65.6% | A549/ATCC NSCLC 46.9% | 786-0 renal 65.8% | COLO 205 colon 29.3%
active: NCI-H226 lung -61.1%

CC1=C(C)C(=O)C(Nc2cccc(C(=O)OC(C)(C)C)c2)=C(Br)C1=O
active: HOP-92 NSCLC -32.5%
inactive: NCI-H23 lung 85.9% | NCI-H226 lung 86.5% | NCI-H322M lung 91.1% | HOP-62 NSCLC 92.6% | NCI-H460 lung 99.7% | NCI-H522 lung 67.4% | A549/ATCC NSCLC 95.6% | 786-0 renal 96.2% | COLO 205 colon 114%

COc1ccc(C2=Nn3c(nnc3-c3cc(Cl)cc(Cl)c3Cl)SC2)cc1
active: NCI-H23 lung 3.14% | HOP-62 NSCLC -2.41% | NCI-H460 lung -18.9% | NCI-H522 lung -17.8% | 786-0 renal 6.36% | COLO 205 colon -34.4%
inactive: NCI-H226 lung 64.8% | NCI-H322M lung 36.4% | HOP-92 NSCLC 22.3% | A549/ATCC NSCLC 21.9%

Cc1ccc(-c2nc(N3CCN(C(=O)Nc4ccc(Cl)c(C(F)(F)F)c4)CC3)c3ccccc3n2)cc1
inactive: NCI-H23 lung 78.1% | NCI-H226 lung 78.7% | NCI-H322M lung 64.3% | HOP-62 NSCLC 79.2% | NCI-H460 lung 81.1% | HOP-92 NSCLC 82% | NCI-H522 lung 69.9% | A549/ATCC NSCLC 64% | 786-0 renal 81.3% | COLO 205 colon 89.6%

O=C1c2cccc3cccc(c23)C(=O)N1Nc1nc(NC2CCCCC2)nc(N2CCOCC2)n1
inactive: NCI-H23 lung 95.4% | NCI-H226 lung 98% | NCI-H322M lung 93.4% | HOP-62 NSCLC 91.3% | NCI-H460 lung 102% | HOP-92 NSCLC 86.3% | NCI-H522 lung 93.5% | A549/ATCC NSCLC 95% | 786-0 renal 104% | COLO 205 colon 107%

COc1ccc2[nH]c(-c3ccccc3)c(/C=C(\C#N)S(=O)(=O)c3ccccc3)c2c1
inactive: NCI-H23 lung 60% | NCI-H226 lung 99.5% | NCI-H322M lung 77.8% | HOP-62 NSCLC 79.1% | NCI-H460 lung 20% | HOP-92 NSCLC 63.2% | NCI-H522 lung 64.3% | A549/ATCC NSCLC 45.1% | 786-0 renal 69.1% | COLO 205 colon 46.6%

NC(=O)Nc1ccc2ncnc(Nc3ccc(Cl)cc3)c2c1
inactive: NCI-H23 lung 100% | NCI-H226 lung 99.8% | NCI-H322M lung 18% | HOP-62 NSCLC 86.2% | NCI-H460 lung 87.9% | HOP-92 NSCLC 74.2% | NCI-H522 lung 66.2% | A549/ATCC NSCLC 72.5% | 786-0 renal 85.9% | COLO 205 colon 101%

NCCCNc1nc2ccccc2c2c(=O)c3cc(C(F)(F)F)ccc3sc12
inactive: NCI-H23 lung 49.6% | NCI-H226 lung 86.8% | NCI-H322M lung 56.8% | HOP-62 NSCLC 52.7% | HOP-92 NSCLC 32.6% | 786-0 renal 61.1%
active: NCI-H460 lung -69.7% | NCI-H522 lung -3.15% | A549/ATCC NSCLC -16.6% | COLO 205 colon -41.4%

Oc1ccc(CCl)c2cccnc12
inactive: NCI-H23 lung 59.4% | NCI-H226 lung 101% | NCI-H322M lung 71.9% | HOP-62 NSCLC 92.8% | NCI-H460 lung 55% | HOP-92 NSCLC 89.2% | NCI-H522 lung 52.6% | A549/ATCC NSCLC 76.1% | 786-0 renal 97.6% | COLO 205 colon 35.9%

CC/C=C\C[C@@H]1C/C=C2/C(=O)C=C[C@H]2C/C=C\CCCC(=O)O1
active: NCI-H23 lung -32.1% | NCI-H226 lung -20% | NCI-H322M lung -54.5% | HOP-62 NSCLC -14% | NCI-H460 lung -48.6% | HOP-92 NSCLC -25.8% | NCI-H522 lung -83.4% | A549/ATCC NSCLC -26.7% | 786-0 renal -88.4% | COLO 205 colon -64.2%

CCc1cccc2c3c(sc12)C(c1ccc(Cl)cc1)C(C#N)=C(N)O3 (stereo not given)
active: COLO 205 colon 9.3%
inactive: NCI-H23 lung 22.5% | NCI-H226 lung 41.2% | NCI-H322M lung 49.6% | HOP-62 NSCLC 36.9% | NCI-H460 lung 10.2% | HOP-92 NSCLC 66.7% | NCI-H522 lung 16.8% | A549/ATCC NSCLC 34.6% | 786-0 renal 26.9%

O=C(Nc1ccc(Br)cc1F)c1cc(Br)ccc1O
inactive: HOP-62 NSCLC 13% | COLO 205 colon 85.6%
active: NCI-H23 lung 0.13% | NCI-H226 lung -1.23% | NCI-H322M lung -4.81% | NCI-H460 lung 3.37% | HOP-92 NSCLC -14.6% | NCI-H522 lung -7.77% | A549/ATCC NSCLC 8.21% | 786-0 renal 7.72%

COc1cc(CCC[P+](c2ccccc2)(c2ccccc2)c2ccccc2)c(OC)c2c1OCO2
inactive: NCI-H23 lung 19.3% | NCI-H226 lung 55.3% | NCI-H322M lung 85.3% | HOP-62 NSCLC 18.9% | NCI-H460 lung 31.8% | HOP-92 NSCLC 11.3% | A549/ATCC NSCLC 43.7% | 786-0 renal 31.2%
active: NCI-H522 lung 6.02% | COLO 205 colon -35.6%

Fc1cc(-c2nnc3n2NC(=Nc2ccc(Cl)cc2)CS3)c(Cl)cc1Cl
inactive: NCI-H23 lung 79.3% | NCI-H226 lung 122% | NCI-H322M lung 100% | HOP-62 NSCLC 73.6% | NCI-H460 lung 96.5% | NCI-H522 lung 76.3% | A549/ATCC NSCLC 87.5% | 786-0 renal 81.9% | COLO 205 colon 95.6%
active: HOP-92 NSCLC -18.6%

CCOC(=O)c1[nH]c(C)c(C(=O)OCc2ccccc2C#N)c1C
inactive: NCI-H23 lung 69% | NCI-H226 lung 100% | NCI-H322M lung 88.4% | HOP-62 NSCLC 68.7% | NCI-H460 lung 83.4% | HOP-92 NSCLC 47.4% | NCI-H522 lung 51.8% | A549/ATCC NSCLC 83.6% | 786-0 renal 61.2% | COLO 205 colon 89.8%

COc1ccc(C(=O)COC(=O)[C@H](C[Se][Se]C[C@H](NC(=O)c2ccc(Br)cc2F)C(=O)OCC(=O)c2ccc(OC)cc2)NC(=O)c2ccc(Br)cc2F)cc1
active: NCI-H23 lung -50.3% | NCI-H226 lung -69.5% | NCI-H322M lung 0.597% | HOP-62 NSCLC -72.4% | NCI-H460 lung -36.6% | HOP-92 NSCLC -27.9% | NCI-H522 lung -69.5% | A549/ATCC NSCLC -3.84% | 786-0 renal -95.8% | COLO 205 colon -45.6%
